Consider eleven sequences from article PMC11006913.

Common to all, as to experiment: PBM; 200 nM protein, PBS
What all share (details): dsDNA, one strand shown

In test [1] the target is HOXC9 (Homo sapiens, UniProt P31274 178-260, K195R).
Test [2] deals with ALX4 (Homo sapiens, UniProt Q9H161 200-286).
Test [3] addresses ALX4 (Homo sapiens, UniProt Q9H161 200-286, Q225E).
The target of test [4] is HOXC9 (Homo sapiens, UniProt P31274 178-260).
Test [5] deals with ALX1 (Homo sapiens, UniProt Q15699 118-204, L144V).
ALX1 (Homo sapiens, UniProt Q15699 118-204, L144V), sequence (Q15699 118-204 L144V): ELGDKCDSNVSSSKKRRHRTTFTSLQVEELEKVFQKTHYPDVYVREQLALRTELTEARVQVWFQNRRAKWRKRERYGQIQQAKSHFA
In test [6] the target is HOXC9 (Homo sapiens, UniProt P31274 178-260, R193K).
HOXC9 (Homo sapiens, UniProt P31274 178-260, R193K), sequence (P31274 178-260 R193K): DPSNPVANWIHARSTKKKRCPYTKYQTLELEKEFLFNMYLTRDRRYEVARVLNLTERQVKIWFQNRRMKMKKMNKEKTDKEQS
Test [7] concerns the target ALX1 (Homo sapiens, UniProt Q15699 118-204, L144R).
For test [8], the target named is HOXC9 (Homo sapiens, UniProt P31274 178-260, R222W).
HOXC9 (Homo sapiens, UniProt P31274 178-260, R222W), sequence (P31274 178-260 R222W): as the sequence (P31274 178-260 R193K) above, with K16R, R45W counted along it
The target of test [9] is ALX1 (Homo sapiens, UniProt Q15699 118-204).
ALX1 (Homo sapiens, UniProt Q15699 118-204), sequence (Q15699 118-204): as the sequence (Q15699 118-204 L144V) above, with V27L counted along it
In test [10] the target is HOXA4 (Homo sapiens, UniProt Q00056 201-287, W262R).
HOXA4 (Homo sapiens, UniProt Q00056 201-287, W262R), sequence (Q00056 201-287 W262R): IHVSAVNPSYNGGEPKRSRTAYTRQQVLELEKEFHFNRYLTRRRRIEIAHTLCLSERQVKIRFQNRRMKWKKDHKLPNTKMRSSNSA
Test [11] concerns the target HOXA4 (Homo sapiens, UniProt Q00056 201-287).
Test [12] has as its target HOXA4 (Homo sapiens, UniProt Q00056 201-287, W262F).
The target in test [13] is HOXC10 (Homo sapiens, UniProt Q9NYD6 254-340).
HOXC10 (Homo sapiens, UniProt Q9NYD6 254-340), sequence (Q9NYD6 254-340): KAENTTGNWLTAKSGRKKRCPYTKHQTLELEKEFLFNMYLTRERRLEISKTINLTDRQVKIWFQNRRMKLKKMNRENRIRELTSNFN
Test [14] concerns the target HOXD13 (Homo sapiens, UniProt P35453 263-343, T313R).
The target of test [15] is HOXD13 (Homo sapiens, UniProt P35453 263-343).
HOXD13 (Homo sapiens, UniProt P35453 263-343), sequence (P35453 263-343): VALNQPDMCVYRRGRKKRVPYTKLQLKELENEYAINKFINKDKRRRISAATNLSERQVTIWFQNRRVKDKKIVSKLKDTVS
The target of test [16] is HOXC10 (Homo sapiens, UniProt Q9NYD6 254-340, K271E).
HOXC10 (Homo sapiens, UniProt Q9NYD6 254-340, K271E), sequence (Q9NYD6 254-340 K271E): as the sequence (Q9NYD6 254-340) above, with K18E counted along it
Test [17] concerns the target HOXD13 (Homo sapiens, UniProt P35453 263-343, T313A).
The target in test [18] is T1, PAX4 (Homo sapiens, UniProt O43316 9-242, R200K).
T1 sequence: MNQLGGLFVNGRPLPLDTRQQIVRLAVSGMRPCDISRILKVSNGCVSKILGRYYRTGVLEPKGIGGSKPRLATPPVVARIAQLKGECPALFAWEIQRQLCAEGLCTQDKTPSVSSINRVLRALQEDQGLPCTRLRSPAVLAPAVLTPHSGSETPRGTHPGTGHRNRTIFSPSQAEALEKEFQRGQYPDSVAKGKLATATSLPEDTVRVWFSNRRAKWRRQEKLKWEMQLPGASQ

In test [19] the target is T2, PAX4 (Homo sapiens, UniProt O43316 9-242).
T2 sequence: T1 sequence with K192R

A further test has as its target T3, NKX2-6 (Homo sapiens, UniProt A6NCS4 118-204, R150C).
T3 sequence: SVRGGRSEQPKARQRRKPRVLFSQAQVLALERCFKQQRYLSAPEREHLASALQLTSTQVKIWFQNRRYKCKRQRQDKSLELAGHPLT

Test [20] addresses T4, PAX4 (Homo sapiens, UniProt O43316 9-242, R200Q).
T4 sequence: T1 sequence with K192Q

For test [21], the target named is T5, PAX4 (Homo sapiens, UniProt O43316 9-242, F177V).
T5 sequence: T1 sequence with F169V, K192R

The target in test [22] is T6, PAX4 (Homo sapiens, UniProt O43316 9-242, F177Y).
T6 sequence: T1 sequence with F169Y, K192R

Test [23] addresses T7, PAX4 (Homo sapiens, UniProt O43316 9-242, R227W).
T7 sequence: T1 sequence with K192R, R219W

For test [24], the target named is PRRX1 (Homo sapiens, UniProt P54821 80-166, F113S).
PRRX1 (Homo sapiens, UniProt P54821 80-166, F113S), sequence (P54821 80-166 F113S): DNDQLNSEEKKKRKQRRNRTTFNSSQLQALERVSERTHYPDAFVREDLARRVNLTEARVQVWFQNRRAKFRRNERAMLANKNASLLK
Test [25] deals with PRRX1 (Homo sapiens, UniProt P54821 80-166).
PRRX1 (Homo sapiens, UniProt P54821 80-166), sequence (P54821 80-166): as the sequence (P54821 80-166 F113S) above, with S34F counted along it

Residue numbers refer to the chain shown, from its start.

HOXA4 (Homo sapiens, UniProt Q00056 201-287, W262F), sequence (Q00056 201-287 W262F): as the sequence (Q00056 201-287 W262R) above, with R62F counted along it
HOXC9 (Homo sapiens, UniProt P31274 178-260), sequence (P31274 178-260): as the sequence (P31274 178-260 R193K) above, with K16R counted along it
HOXA4 (Homo sapiens, UniProt Q00056 201-287), sequence (Q00056 201-287): as the sequence (Q00056 201-287 W262R) above, with R62W counted along it
HOXC9 (Homo sapiens, UniProt P31274 178-260, K195R), sequence (P31274 178-260 K195R): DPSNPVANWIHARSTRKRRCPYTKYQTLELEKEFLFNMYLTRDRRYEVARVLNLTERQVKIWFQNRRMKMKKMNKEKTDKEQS
ALX1 (Homo sapiens, UniProt Q15699 118-204, L144R), sequence (Q15699 118-204 L144R): as the sequence (Q15699 118-204 L144V) above, with V27R counted along it
HOXD13 (Homo sapiens, UniProt P35453 263-343, T313A), sequence (P35453 263-343 T313A): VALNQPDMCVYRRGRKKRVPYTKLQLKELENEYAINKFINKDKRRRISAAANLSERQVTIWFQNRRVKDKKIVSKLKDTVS
ALX4 (Homo sapiens, UniProt Q9H161 200-286), sequence (Q9H161 200-286): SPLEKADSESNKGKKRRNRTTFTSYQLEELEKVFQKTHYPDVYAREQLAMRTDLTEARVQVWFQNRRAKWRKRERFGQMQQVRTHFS
ALX4 (Homo sapiens, UniProt Q9H161 200-286, Q225E), sequence (Q9H161 200-286 Q225E): as the sequence (Q9H161 200-286) above, with Q26E counted along it
HOXD13 (Homo sapiens, UniProt P35453 263-343, T313R), sequence (P35453 263-343 T313R): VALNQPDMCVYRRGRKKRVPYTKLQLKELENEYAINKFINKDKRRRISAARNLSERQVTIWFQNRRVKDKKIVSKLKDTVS

With CCAGTGGG, the binding signal with HOXC9 [1] was 9.58 upbm affinity estimate (log intensity, higher = more binding, comparable within an allelic series); with ALX4 [2] it was 8.11 upbm affinity estimate (log intensity, higher = more binding, comparable within an allelic series); with ALX4 [3], 8.16 upbm affinity estimate (log intensity, higher = more binding, comparable within an allelic series); in the test with HOXC9 [4], 9.54 upbm affinity estimate (log intensity, higher = more binding, comparable within an allelic series); with ALX1 [5] it was 6.51 upbm affinity estimate (log intensity, higher = more binding, comparable within an allelic series); with HOXC9 [6] it was 9.48 upbm affinity estimate (log intensity, higher = more binding, comparable within an allelic series). For the same sequence, the binding signal in the test with ALX1 [7] was 6.46 upbm affinity estimate (log intensity, higher = more binding, comparable within an allelic series); with HOXC9 [8], 9.57 upbm affinity estimate (log intensity, higher = more binding, comparable within an allelic series); with ALX1 [9], 6.33 upbm affinity estimate (log intensity, higher = more binding, comparable within an allelic series).
As for GAAAACGA, the binding signal with HOXA4 [10] was 10.1 upbm affinity estimate (log intensity, higher = more binding, comparable within an allelic series); with HOXA4 [11], 10.9 upbm affinity estimate (log intensity, higher = more binding, comparable within an allelic series).
In the case of GTTCTTAA, the binding signal in the test with HOXA4 [10] was 10.3 upbm affinity estimate (log intensity, higher = more binding, comparable within an allelic series); with HOXA4 [11] it was 11.4 upbm affinity estimate (log intensity, higher = more binding, comparable within an allelic series); in the test with HOXA4 [12] it was 10.5 upbm affinity estimate (log intensity, higher = more binding, comparable within an allelic series).
For the sequence AAGATTAC, the binding signal is 10.2 upbm affinity estimate (log intensity, higher = more binding, comparable within an allelic series) with HOXA4 [10]; 11.1 upbm affinity estimate (log intensity, higher = more binding, comparable within an allelic series) in the test with HOXA4 [11]; 10.4 upbm affinity estimate (log intensity, higher = more binding, comparable within an allelic series) with HOXA4 [12].
With ATTTACGA, the binding signal was 12.4 upbm affinity estimate (log intensity, higher = more binding, comparable within an allelic series) with HOXC9 [1]; 12.3 upbm affinity estimate (log intensity, higher = more binding, comparable within an allelic series) with HOXC10 [13]; 12.6 upbm affinity estimate (log intensity, higher = more binding, comparable within an allelic series) in the test with HOXC9 [4]; 10.9 upbm affinity estimate (log intensity, higher = more binding, comparable within an allelic series) with HOXD13 [14]; 12.4 upbm affinity estimate (log intensity, higher = more binding, comparable within an allelic series) with HOXC9 [6]; 12 upbm affinity estimate (log intensity, higher = more binding, comparable within an allelic series) in the test with HOXD13 [15]. Further, the binding signal was 11.8 upbm affinity estimate (log intensity, higher = more binding, comparable within an allelic series) with HOXC10 [16]; 11.8 upbm affinity estimate (log intensity, higher = more binding, comparable within an allelic series) with HOXD13 [17]; 10.9 upbm affinity estimate (log intensity, higher = more binding, comparable within an allelic series) in the test with HOXC9 [8].
In the case of CCGGGAGC, the binding signal with HOXC9 [1] is 9.52 upbm affinity estimate (log intensity, higher = more binding, comparable within an allelic series); with PAX4 [18], 9.29 upbm affinity estimate (log intensity, higher = more binding, comparable within an allelic series); with PAX4 [19], 9.27 upbm affinity estimate (log intensity, higher = more binding, comparable within an allelic series); with NKX2-6, 9.24 upbm affinity estimate (log intensity, higher = more binding, comparable within an allelic series); with HOXC9 [4], 9.61 upbm affinity estimate (log intensity, higher = more binding, comparable within an allelic series); with PAX4 [20] it was 9.33 upbm affinity estimate (log intensity, higher = more binding, comparable within an allelic series). The binding signal in the test with HOXC9 [6] is 9.49 upbm affinity estimate (log intensity, higher = more binding, comparable within an allelic series); with PAX4 [21], 9.16 upbm affinity estimate (log intensity, higher = more binding, comparable within an allelic series); in the test with PAX4 [22] it was 9.2 upbm affinity estimate (log intensity, higher = more binding, comparable within an allelic series); in the test with HOXC9 [8], 9.58 upbm affinity estimate (log intensity, higher = more binding, comparable within an allelic series); with PAX4 [23], 9.25 upbm affinity estimate (log intensity, higher = more binding, comparable within an allelic series).
On to GGTAATAA, for which the binding signal with HOXC9 [1] is 12.4 upbm affinity estimate (log intensity, higher = more binding, comparable within an allelic series); in the test with HOXC10 [13], 12.2 upbm affinity estimate (log intensity, higher = more binding, comparable within an allelic series); in the test with HOXC9 [4], 12.6 upbm affinity estimate (log intensity, higher = more binding, comparable within an allelic series); with HOXC9 [6], 12.5 upbm affinity estimate (log intensity, higher = more binding, comparable within an allelic series); in the test with HOXC10 [16], 11.9 upbm affinity estimate (log intensity, higher = more binding, comparable within an allelic series); with HOXC9 [8], 10.9 upbm affinity estimate (log intensity, higher = more binding, comparable within an allelic series).
As to AATCGATG, the binding signal with HOXA4 [10] is 10.4 upbm affinity estimate (log intensity, higher = more binding, comparable within an allelic series); with HOXA4 [11] it was 11.7 upbm affinity estimate (log intensity, higher = more binding, comparable within an allelic series).
In the case of AGTCTTTA, the binding signal was 10.2 upbm affinity estimate (log intensity, higher = more binding, comparable within an allelic series) with HOXA4 [10]; 11.2 upbm affinity estimate (log intensity, higher = more binding, comparable within an allelic series) with HOXA4 [11]; 10.4 upbm affinity estimate (log intensity, higher = more binding, comparable within an allelic series) with HOXA4 [12].
Regarding CAGACGGC, the binding signal with HOXC9 [1] was 9.46 upbm affinity estimate (log intensity, higher = more binding, comparable within an allelic series); with PRRX1 [24] it was 9.13 upbm affinity estimate (log intensity, higher = more binding, comparable within an allelic series); with HOXC9 [4] it was 9.65 upbm affinity estimate (log intensity, higher = more binding, comparable within an allelic series); in the test with ALX1 [5], 6.56 upbm affinity estimate (log intensity, higher = more binding, comparable within an allelic series); with HOXC9 [6], 9.48 upbm affinity estimate (log intensity, higher = more binding, comparable within an allelic series); with ALX1 [7] it was 6.52 upbm affinity estimate (log intensity, higher = more binding, comparable within an allelic series). Further, the binding signal in the test with HOXC9 [8] was 9.64 upbm affinity estimate (log intensity, higher = more binding, comparable within an allelic series); in the test with ALX1 [9], 6.59 upbm affinity estimate (log intensity, higher = more binding, comparable within an allelic series); with PRRX1 [25], 9.37 upbm affinity estimate (log intensity, higher = more binding, comparable within an allelic series).
Consider CGCTTAAC, for which the binding signal was 10.2 upbm affinity estimate (log intensity, higher = more binding, comparable within an allelic series) with HOXA4 [10]; 11.2 upbm affinity estimate (log intensity, higher = more binding, comparable within an allelic series) with HOXA4 [11]; 10.3 upbm affinity estimate (log intensity, higher = more binding, comparable within an allelic series) with HOXA4 [12].
